This note sets out measurements from the supplement of paper PMC10849652.

About 7,900 targets were measured; listed, in parts, are those with a hit and a random draw of the rest. About 0.6% of all pairs of compound and target were hits.

Sequence of UniProt Q16531 (Q16531 whole entry, looked up): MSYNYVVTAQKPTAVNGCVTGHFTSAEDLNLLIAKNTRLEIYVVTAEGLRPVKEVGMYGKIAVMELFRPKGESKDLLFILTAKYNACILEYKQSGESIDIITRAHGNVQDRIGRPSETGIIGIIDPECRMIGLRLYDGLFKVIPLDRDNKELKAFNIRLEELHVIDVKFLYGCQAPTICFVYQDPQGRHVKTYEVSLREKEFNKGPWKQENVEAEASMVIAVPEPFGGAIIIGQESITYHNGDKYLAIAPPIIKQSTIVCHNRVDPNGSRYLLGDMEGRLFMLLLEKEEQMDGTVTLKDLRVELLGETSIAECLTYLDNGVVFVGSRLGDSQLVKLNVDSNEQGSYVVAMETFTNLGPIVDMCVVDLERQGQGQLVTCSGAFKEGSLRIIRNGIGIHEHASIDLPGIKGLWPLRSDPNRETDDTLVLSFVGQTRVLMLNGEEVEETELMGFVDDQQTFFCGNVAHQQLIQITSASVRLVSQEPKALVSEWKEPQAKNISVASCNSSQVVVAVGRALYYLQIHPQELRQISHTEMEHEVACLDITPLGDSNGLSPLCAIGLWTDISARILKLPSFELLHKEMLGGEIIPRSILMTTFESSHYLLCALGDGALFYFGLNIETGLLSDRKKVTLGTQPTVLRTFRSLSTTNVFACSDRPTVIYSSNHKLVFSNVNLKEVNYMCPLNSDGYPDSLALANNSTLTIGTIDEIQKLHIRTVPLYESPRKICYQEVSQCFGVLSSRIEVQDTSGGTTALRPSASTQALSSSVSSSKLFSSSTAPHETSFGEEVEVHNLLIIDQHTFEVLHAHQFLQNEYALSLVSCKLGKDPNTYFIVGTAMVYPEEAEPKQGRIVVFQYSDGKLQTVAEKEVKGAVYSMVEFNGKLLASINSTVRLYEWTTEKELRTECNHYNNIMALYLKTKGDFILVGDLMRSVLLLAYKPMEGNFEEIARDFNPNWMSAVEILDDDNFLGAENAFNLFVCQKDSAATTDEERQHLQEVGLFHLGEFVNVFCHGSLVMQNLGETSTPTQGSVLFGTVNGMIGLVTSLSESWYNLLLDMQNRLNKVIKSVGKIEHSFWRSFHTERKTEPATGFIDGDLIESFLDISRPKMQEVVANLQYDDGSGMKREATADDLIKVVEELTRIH
Sequence of UniProt Q14320 (Q14320 whole entry, looked up): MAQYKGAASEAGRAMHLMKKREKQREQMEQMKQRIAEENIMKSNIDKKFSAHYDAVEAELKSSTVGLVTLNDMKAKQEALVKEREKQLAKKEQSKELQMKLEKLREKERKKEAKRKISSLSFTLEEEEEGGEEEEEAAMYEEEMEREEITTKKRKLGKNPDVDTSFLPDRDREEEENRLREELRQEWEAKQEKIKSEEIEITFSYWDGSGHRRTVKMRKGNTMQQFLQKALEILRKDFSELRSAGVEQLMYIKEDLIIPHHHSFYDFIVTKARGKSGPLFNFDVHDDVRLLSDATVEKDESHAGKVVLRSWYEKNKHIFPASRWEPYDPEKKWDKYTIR
Sequence of UniProt P17844 (P17844 whole entry, looked up): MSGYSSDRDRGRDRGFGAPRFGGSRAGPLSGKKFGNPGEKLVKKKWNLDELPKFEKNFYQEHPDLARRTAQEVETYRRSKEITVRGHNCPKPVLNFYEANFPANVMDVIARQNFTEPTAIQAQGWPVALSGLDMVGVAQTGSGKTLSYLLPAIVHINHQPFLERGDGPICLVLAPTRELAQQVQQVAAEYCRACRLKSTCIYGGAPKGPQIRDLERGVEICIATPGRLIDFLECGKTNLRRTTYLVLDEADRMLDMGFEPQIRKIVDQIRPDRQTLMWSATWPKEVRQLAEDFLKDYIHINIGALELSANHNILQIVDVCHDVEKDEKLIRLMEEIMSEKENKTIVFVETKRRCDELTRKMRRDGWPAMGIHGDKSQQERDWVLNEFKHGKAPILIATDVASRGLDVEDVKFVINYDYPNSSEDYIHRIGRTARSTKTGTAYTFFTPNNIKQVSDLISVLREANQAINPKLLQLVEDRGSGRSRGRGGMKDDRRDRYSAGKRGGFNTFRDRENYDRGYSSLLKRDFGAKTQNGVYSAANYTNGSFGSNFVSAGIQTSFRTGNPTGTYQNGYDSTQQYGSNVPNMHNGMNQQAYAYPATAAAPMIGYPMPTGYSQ
Sequence of UniProt Q6P2E9 (Q6P2E9 whole entry, looked up): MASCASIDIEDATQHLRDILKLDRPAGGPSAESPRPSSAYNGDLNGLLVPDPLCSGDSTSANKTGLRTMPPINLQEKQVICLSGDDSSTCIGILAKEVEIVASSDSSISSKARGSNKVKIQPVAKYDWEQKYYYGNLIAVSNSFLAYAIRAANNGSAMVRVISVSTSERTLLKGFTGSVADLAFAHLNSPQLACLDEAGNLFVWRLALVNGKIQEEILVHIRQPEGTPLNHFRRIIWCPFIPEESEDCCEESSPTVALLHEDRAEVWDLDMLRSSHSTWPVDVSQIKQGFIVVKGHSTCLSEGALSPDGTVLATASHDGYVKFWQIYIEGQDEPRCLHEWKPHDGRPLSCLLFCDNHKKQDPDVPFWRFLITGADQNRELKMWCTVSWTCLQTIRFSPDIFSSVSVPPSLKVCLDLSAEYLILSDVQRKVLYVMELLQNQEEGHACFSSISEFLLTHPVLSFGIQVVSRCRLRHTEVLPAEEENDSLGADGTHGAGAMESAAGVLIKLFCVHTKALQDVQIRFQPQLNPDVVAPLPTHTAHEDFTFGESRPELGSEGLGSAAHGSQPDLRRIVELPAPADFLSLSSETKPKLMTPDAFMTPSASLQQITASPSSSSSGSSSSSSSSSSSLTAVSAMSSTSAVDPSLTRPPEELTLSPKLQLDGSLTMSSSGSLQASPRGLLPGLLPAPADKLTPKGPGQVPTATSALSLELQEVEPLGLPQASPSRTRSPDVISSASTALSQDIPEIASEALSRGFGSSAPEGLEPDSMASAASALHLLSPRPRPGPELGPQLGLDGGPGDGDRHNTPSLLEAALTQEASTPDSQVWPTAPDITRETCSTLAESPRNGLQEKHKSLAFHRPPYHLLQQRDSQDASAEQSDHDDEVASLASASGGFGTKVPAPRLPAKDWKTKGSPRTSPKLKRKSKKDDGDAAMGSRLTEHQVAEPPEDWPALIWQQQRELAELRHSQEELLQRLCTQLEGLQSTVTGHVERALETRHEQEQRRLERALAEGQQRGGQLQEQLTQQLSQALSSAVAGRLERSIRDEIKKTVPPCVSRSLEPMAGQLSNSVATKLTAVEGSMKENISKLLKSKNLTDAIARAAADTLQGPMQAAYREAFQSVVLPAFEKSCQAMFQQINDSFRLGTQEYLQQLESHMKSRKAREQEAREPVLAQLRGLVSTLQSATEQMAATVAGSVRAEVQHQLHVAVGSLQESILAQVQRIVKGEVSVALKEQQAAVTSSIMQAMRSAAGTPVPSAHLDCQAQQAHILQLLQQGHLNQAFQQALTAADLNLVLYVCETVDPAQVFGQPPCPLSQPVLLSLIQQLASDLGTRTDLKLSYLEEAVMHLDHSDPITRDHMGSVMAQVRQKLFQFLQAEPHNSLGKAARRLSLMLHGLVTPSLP
Sequence of UniProt Q8N6R0 (Q8N6R0 whole entry, looked up): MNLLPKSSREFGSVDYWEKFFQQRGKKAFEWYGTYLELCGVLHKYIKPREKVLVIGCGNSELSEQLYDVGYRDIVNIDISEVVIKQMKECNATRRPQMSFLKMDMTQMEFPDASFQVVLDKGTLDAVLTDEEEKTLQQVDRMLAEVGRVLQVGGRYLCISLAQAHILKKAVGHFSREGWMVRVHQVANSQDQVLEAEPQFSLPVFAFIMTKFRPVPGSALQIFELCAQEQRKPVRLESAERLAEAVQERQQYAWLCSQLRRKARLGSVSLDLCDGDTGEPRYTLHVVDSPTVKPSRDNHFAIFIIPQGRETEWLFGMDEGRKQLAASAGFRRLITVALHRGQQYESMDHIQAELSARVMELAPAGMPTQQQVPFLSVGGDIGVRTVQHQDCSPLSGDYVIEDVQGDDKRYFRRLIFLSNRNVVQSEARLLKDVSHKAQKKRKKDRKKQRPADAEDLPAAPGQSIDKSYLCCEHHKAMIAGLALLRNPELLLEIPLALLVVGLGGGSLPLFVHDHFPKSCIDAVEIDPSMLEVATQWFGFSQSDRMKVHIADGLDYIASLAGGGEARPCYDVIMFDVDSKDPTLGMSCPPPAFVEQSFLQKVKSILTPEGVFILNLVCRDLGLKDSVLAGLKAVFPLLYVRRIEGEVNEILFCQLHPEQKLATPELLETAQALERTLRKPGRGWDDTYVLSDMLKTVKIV
Sequence of UniProt Q96GG9 (Q96GG9 whole entry, looked up): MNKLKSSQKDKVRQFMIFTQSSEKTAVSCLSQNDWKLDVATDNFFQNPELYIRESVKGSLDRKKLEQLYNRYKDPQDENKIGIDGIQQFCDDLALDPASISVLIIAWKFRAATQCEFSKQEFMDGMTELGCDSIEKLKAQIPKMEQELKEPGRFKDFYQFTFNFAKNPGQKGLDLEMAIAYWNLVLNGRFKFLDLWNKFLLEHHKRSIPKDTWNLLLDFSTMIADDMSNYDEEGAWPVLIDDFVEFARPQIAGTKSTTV
Sequence of UniProt O00148 (O00148 whole entry, looked up): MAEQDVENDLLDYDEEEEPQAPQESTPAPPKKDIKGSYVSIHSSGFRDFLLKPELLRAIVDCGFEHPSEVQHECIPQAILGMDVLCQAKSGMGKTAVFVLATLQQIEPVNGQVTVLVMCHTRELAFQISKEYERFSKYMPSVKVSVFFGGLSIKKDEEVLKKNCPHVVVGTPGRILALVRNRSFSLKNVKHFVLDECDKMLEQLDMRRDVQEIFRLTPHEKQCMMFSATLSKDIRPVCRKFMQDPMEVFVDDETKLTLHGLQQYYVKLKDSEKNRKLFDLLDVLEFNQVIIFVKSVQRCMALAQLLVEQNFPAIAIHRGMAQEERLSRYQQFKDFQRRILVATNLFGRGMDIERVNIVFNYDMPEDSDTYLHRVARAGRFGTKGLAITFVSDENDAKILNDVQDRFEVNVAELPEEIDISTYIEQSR

Compound in the experiment: C[C@@H](Oc1cc(-c2cnn(C3CCNCC3)c2)cnc1N)c1c(Cl)ccc(F)c1Cl [crizotinib]
In words: log2 fold change, soluble protein after heating vs DMSO (PISA); higher = thermal stabilisation; K562 cells, 10 uM, 30 min; active = over 0.2 and 3.5 SD of the protein, either way, in both replicates (recomputed). In outline: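 K562 cells at 2×10^6 cells/mL were given 10 μM compound for 30 min. Aliquots then went through 3 min of heating across 48°C-58°C, were pooled, and were extracted in PBS with 0.5% NP-40 at 4°C, and the supernatant after 21,000xg for 90 min was quantified by TMTpro 16plex LC-MS/MS with channel sums equalised. Thermal stability relative to control samples, from duplicates, is given as log2 fold change.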
Regarding DDX39A (UniProt O00148), the log2 fold change was -0.082 (inactive).
As for DCAF10 (UniProt Q5QP82), the log2 fold change is 0.007 (inactive).
EDC4 (UniProt Q6P2E9): the log2 fold change was 0.179 (inactive).
Then EHD2 (UniProt Q9NZN4), with -0.068 (inactive); and DNAH10 (UniProt Q8IVF4), with 0.135 (inactive); and ETNK1 (UniProt Q9HBU6), with -0.022 (inactive).
DDX4 (UniProt Q9NQI0): the log2 fold change was 0.018 (inactive).
With E2F4 (UniProt Q16254) the figure was -0.029 (inactive); with EFL1 (UniProt Q7Z2Z2), -0.055 (inactive).
As for EXTL2 (UniProt Q9UBQ6), the log2 fold change was 0.111 (inactive).
On to ECPAS (UniProt Q5VYK3), for which the log2 fold change was -0.18 (inactive).
With EEF1AKNMT (UniProt Q8N6R0) the figure was -0.059 (inactive); with DNAJC1 (UniProt Q96KC8), -0.148 (inactive); with DHX40 (UniProt Q8IX18), -0.109 (inactive).
Then ERLIN2 (UniProt O94905), with -0.034 (inactive); and EED, A0A5F9ZI63, with 0.045 (inactive); and FAM118A (UniProt Q9NWS6), with -0.112 (inactive).
With CTNNB1 (UniProt P35222) the figure was 0.024 (inactive); with EXOC8 (UniProt Q8IYI6), -0.32 (active); with DDX5 (UniProt P17844), -0.16 (inactive).
For CTSB (UniProt P07858), the log2 fold change is -0.508 (active).
For FAM160B1 (UniProt Q5W0V3), the log2 fold change is -0.119 (inactive).
Consider DNAAF2 (UniProt Q9NVR5), for which the log2 fold change was -0.015 (inactive).
With DYNC1I2 isoform 5 (UniProt Q13409) the figure was 0.055 (inactive).
Then CTSL (UniProt P07711), with -0.489 (active); and CWC27 (UniProt Q6UX04), with 0.14 (inactive); and EEF1B2 (UniProt P24534), with -0.018 (inactive).
With DCUN1D1 (UniProt Q96GG9) the figure was -0.061 (inactive).
Turning to CUEDC2 (UniProt Q9H467), the log2 fold change is -0.029 (inactive).
Turning to CUX1 isoform 3 (UniProt P39880), the log2 fold change was -0.023 (inactive).
Regarding DPYSL2 (UniProt Q16555), the log2 fold change is 0.025 (inactive).
With EXOC2 (UniProt Q96KP1) the figure was -0.308 (inactive).
Then DIP2A (UniProt Q14689), with 0.087 (inactive); and DHCR24 (UniProt Q15392), with 0.428 (inactive); and DBN1 isoform 3 (UniProt Q16643), with 0.088 (inactive).
Then DPP8 (UniProt Q6V1X1), with -0.003 (inactive).
For DDB1 (UniProt Q16531), the log2 fold change was 0.033 (inactive).
Then FAM50A (UniProt Q14320), with 0.129 (inactive).
